From PubChem
Only a selection was taken, and hits are over-represented in it overall.
Luciferase inh – firefly luciferase inhibition. actives 2.2% (n = 72,000). Potency, µM (doses to about 57.1 µM), without a hit: at the top dose activity change, negative = inhibition, hits mostly inhibitors. purified firefly luciferase, luminescence, 8 min. AID 411; also: potency is read from the fitted curve at half-maximal effect; % is scaled to controls: 0 for no effect and ±100 for the full control effect; nearly all actives have a fitted effect of over 40% in size
Target sequence (P08659 whole entry, looked up): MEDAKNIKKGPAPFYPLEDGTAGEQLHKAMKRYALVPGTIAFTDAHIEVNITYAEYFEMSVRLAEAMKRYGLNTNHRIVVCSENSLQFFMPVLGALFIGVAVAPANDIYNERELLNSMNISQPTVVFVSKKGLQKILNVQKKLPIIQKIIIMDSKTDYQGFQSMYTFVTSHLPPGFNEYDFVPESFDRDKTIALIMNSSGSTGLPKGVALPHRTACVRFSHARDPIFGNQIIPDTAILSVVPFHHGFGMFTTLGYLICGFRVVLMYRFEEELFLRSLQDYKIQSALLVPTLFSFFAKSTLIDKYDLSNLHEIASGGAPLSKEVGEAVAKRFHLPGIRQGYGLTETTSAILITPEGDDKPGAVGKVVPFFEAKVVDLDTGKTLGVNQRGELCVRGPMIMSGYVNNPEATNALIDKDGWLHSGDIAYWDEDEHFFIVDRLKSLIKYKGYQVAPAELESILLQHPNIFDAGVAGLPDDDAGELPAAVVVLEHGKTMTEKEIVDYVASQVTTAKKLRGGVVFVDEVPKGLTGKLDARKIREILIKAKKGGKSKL
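Here, luciferase activity is measured as luminescence following an 8 min room-temperature reaction at 10 uM ATP, pH 7.2. Every library sample is titrated.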
IMPase cell inh – membrane-permeable compound that blocks inositol monophosphatase; inhibition (IP1 accumulation), % at 46.1 µM; AID 901; 120,000 tested, under 10 active; CHO-M1 cells, IP1 accumulation, HTRF TR-FRET ratio; active = well fitted curve in the direction sought with a large enough effect in the signal ratio, not every such curve was filed as active; inconclusive = small, poorly fitted or top-dose-only effect, or a change in a side signal; inactive = no such curve, though single readings can be large or run the other way; the % refers to the signal ratio;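 also: cells stimulated with carbachol in lithium chloride buffer; plate controls were DMSO basal wells for no effect and reference inhibitor wells for full effect; higher means more IMPase inhibition seen as more IP1 and lower FRET ratio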
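CHO-M1, 2000 cells/well, cultured 16–30 h; cpd up to 46 uM; carbachol (50 uM solution, stimulation buffer w/ 50 mM LiCl, pH 7.4), 30 min 37C; IP-One TR-FRET, 10 min RT; Ex 320/Em 665, 620; Hill-fit AC50.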
Hsp90 Hop PPI – changes Hsp90-Hop TPR2A binding signal, up or down; AlphaScreen TPR2A-His6 binding biotin-Hsp90 C-terminal peptide; AID 595; actives 0.44% (n = 71,000); Potency, µM (top dose mostly 57 µM), without a hit: at the highest dose activity change, negative = inhibition; active = well fitted curve in either direction with a large enough effect; inconclusive = small, poorly fitted or top-dose-only effect, or another doubt; also: potency is read from the fitted curve at half-maximal effect; % is scaled to controls: 0 for no effect and ±100 for the full control effect
p53ts 32C tox – cytotoxicity in p53ts cells at permissive temperature; Potency, µM (highest dose often 46.1 µM), for the others: at the top dose activity change, negative = cytotoxicity, hits mostly cytotoxic; H1299-p53A138V at 32C, ATP luminescence viability, 24 h; actives 0.93% (n = 130,000);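 also: potency is read from the fitted curve at half-maximal effect; 0% = DMSO and -100% = full killing by reference compound; nearly all actives have a fitted effect of over 55% in size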
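ATP-content luminescence (ATPlite) read-out after 24 h compound exposure at 32C in H1299-p53A138V cells (600/well). Tested up to 46 uM. Normalized to DMSO (0%) and 100 uM tamoxifen (100% killing); Hill-fit AC50.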
IkB sig inh – IkB pathway inhibition in ABC-DLBCL cells. actives 0.04% (n = 110,000). AID 445. ABC-DLBCL IkBa-CBG/CBR dual luciferase ratio, 4 h; response scale: scaled: untreated 0%, proteasome inhibitor 100%. Potency, µM (titrated, usually from 57.1 µM), for inactives: top-dose IkBa stabilization activation; active = well fitted curve in the direction sought with a large enough effect in the signal ratio, not every such curve was filed as active; inconclusive = small, poorly fitted or top-dose-only effect, or a change in a side signal; the % refers to the signal ratio;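 also: potency is read from the fitted curve at half-maximal effect; the direction sought is a rising ratio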
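In this assay, an IκBα–CBG68 fusion accumulates when IKK-driven degradation is blocked; native CBR normalizes for cell number. OCI-Ly3 cells were treated 4 h with compound and doxycycline, then green and red light read after Chroma-Glo addition.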
p53ts 39C kill – p53ts cell cytotoxicity, nonpermissive temperature; H1299-p53A138V viability at 39C, ATP luminescence, 24 h; Potency, µM (highest dose often 46.1 µM), inactives show top-dose activity change, negative = cell killing, actives largely listed as cytotoxic; actives 1.5% (n = 130,000); also: potency is read from the fitted curve at half-maximal effect; % is scaled to controls: 0 for no effect and ±100 for the full control effect; nearly all actives have a fitted effect of over 55% in size
Numbers without * were called inactive; u = inconclusive; x = no result given; [ ] = dose if it differs, or a comment. Unless noted, calls follow the shape of the dose curve; as a rule, active = well fitted curve in the direction sought with a large enough effect; inconclusive = small, poorly fitted or top-dose-only effect, or another doubt; inactive = no such curve, though single readings can be large; an effect the other way counts as inactive or inconclusive.

SMILES | Luciferase inh | IMPase cell inh | Hsp90 Hop PPI | p53ts 32C tox | IkB sig inh | p53ts 39C kill
Cc1cnc(C(=O)Nc2ccc(F)c(F)c2)cn1 | -2% | -14 | -4% | -7% | 5% | -6%
O=C(CCSCc1ccc(Cl)cc1)N1CCN(c2ccccc2F)CC1 | x | x | x | -14% | u | -23%
Cc1cc(C(=O)COC(=O)CNC(=O)c2ccco2)c(C)n1Cc1ccco1 | x | -7 | x | x | x | 16%
CCN1CCN(c2cc(C)c3cc(NC(=O)c4cc(OC)cc(OC)c4)ccc3n2)CC1 | x | x | x | u | -5% | 2.5µM*
Cc1ccnc(NC(=O)Nc2cccc(F)c2)c1 | 3.2µM* | -2 | -3% | u | u | u
Cc1occc1C(=O)Nc1ccc2c(c1)CCC2 | 25µM* | 19 | -2% | u | 4% | u
Cc1ccc2c(c1)[C@H]1OCC[C@H]1[C@@H](c1ccncc1)N2 | 3% | -2 | -4% | -4% | -3% | 11%
Cc1cc(N)n2ncc(-c3cccc(Br)c3)c2n1 | u | -5 | 11%[11 µM] | 0% | 3% | -4%
CCc1ccc(NC(=O)CC2C(=O)N(c3cccc(OC)c3)C(=O)N2Cc2ccc(F)cc2)cc1 (stereo not given) | x | x | x | 1% | u | -7%
COc1ccc(NC(=O)c2ccc(-c3ccc(-c4noc(C)n4)cc3C)cc2)cc1OCCN(C)C | 0% | 11 | -5% | 25µM* | u | 7.9µM*
COc1ccc(C(=O)/C=C/c2cn(CC(O)CN3CCCCCC3)c3ccccc23)cc1OC (stereo not given) | x | x | x | -16% | u | 13µM*
Cc1ccc(NC(=O)CCSc2nc(-c3ccc4c(c3)OCO4)cc(C(F)(F)F)n2)cc1 | x | -11 | x | -7% | 1% | 8%
Cc1nc2nc(-c3ccccc3)cn2nc1C | 13µM* | -13 | 2% | u | 6% | u
O=S1(=O)N[C@H]2CC[C@@H]3NS(=O)(=O)N[C@H]4CC[C@H](N1)N4S(=O)(=O)N23 | 1%[11.4 µM] | x | -3%[11 µM] | -1%[9.22 µM] | 0%[11.4 µM] | 6%[9.22 µM]
CCCCCCCCCCCCC/C=C\[C@H](O)[C@H](N)CO | -3% | x | -11% | x | -18% | x
CSCCNC(=O)c1ccc(C(C)(C)C)cc1 | 13µM* | 2 | -3% | 10µM* | -3% | u
CCOC(=O)C1CCCN(C(=O)c2cc(Nc3ccc(OC)c(OC)c3)nc3ccccc23)C1 (stereo not given) | 16µM* | 3 | -15% | u | u | u
NCCNC(=S)S | -2%[11.4 µM] | x | 0%[11 µM] | -7%[9.22 µM] | 1%[11.4 µM] | 6%[9.22 µM]
Cc1c(-c2nc(N)nc(Nc3ccccc3F)n2)oc2ccccc12 | 13µM* | -7 | -5% | -8% | u | -17%
COc1ccc(C2=NOC(C(=O)N3CCCc4ccccc43)C2)cc1 (stereo not given) | 16µM* | 5 | -2% | u | u | -29%
COc1cccc(-c2cc(C(=O)N3CCCCCC3)no2)c1 | 7.9µM* | 12 | 1% | 13µM* | u | 10µM*
O=C(CCS(=O)(=O)c1nc(-c2ccc3c(c2)OCO3)cc(C(F)(F)F)n1)Nc1ccc(Br)cc1 | x | x | x | u | u | 3.2µM*
CC(Nc1oc(-c2ccc(COc3ccccc3)o2)nc1C#N)c1ccccc1 (stereo not given) | x | x | x | -1% | 0% | -14%
Fc1ccc2nc3[nH]c4ccccc4c3nc2c1 | 6.3µM* | 4 | 2% | u | -4% | u
COc1ccc(Nc2cc(C(=O)NCCCN3CCN(c4ccc(OC)cc4)CC3)c3ccccc3n2)cc1 | x | x | x | u | u | 13µM*
SMILES | Luciferase inh | IMPase cell inh | Hsp90 Hop PPI | p53ts 32C tox | IkB sig inh | p53ts 39C kill
COc1ccccc1Nc1c2c(nc3ccc(NC(=O)/C=C/c4cccc(OC)c4OC)cc13)CCCC2 | x | x | x | -6% | u | -25%
CC(C)(C)c1ccc(-c2cc(N)n[nH]2)cc1 | 13µM* | 0 | -17% | u | 3% | u
CCc1ccc(-n2c(SCc3ccccc3C)nc3[nH]ncc3c2=O)cc1 | x | x | x | u | u | 25µM*
CCOc1ccc(NC(=O)CSc2cn(CC(=O)N3CCOCC3)c3ccccc23)cc1 | x | x | x | -4% | 0% | -11%
O=C(c1cc(-c2cccc(O)c2)on1)N1CCCCC1 | 16µM* | 9 | -3% | u | 19% | u
COc1cc(OC)c(C(=O)Nc2cccc(C(C)=O)c2)cc1OC | x | -8 | x | x | x | x
CC(C)c1ccc(Cc2cn3cc(-c4cc5ccccc5oc4=O)nc3s2)cc1 | x | 4 | x | 7% | u | -19%
Cc1ccc(C)c(S(=O)(=O)c2nnn3c2nc(Nc2ccc(F)c(Cl)c2)c2sccc23)c1 | x | x | x | 13% | u | 2%
N#Cc1c(-c2ccccc2)no[n+]1[O-] | 1% | 11 | -6% | u | u | 16µM*
Cc1ccc(C2=Nc3ccccc3N(CC(=O)NCc3ccc(F)cc3)C(=O)C2)cc1C | x | x | x | -14% | -3% | 10µM*
CCSc1nnc(NC(=O)c2ccccn2)s1 | u | 1 | 7.9µM* | 10µM* | u | 10µM*
CN1[C@H]2CC(OC(=O)[C@H](CO)c3ccccc3)C[C@H]1[C@H]1O[C@H]12 (stereo not given in full) | x | x | -2% | x | 0% | x
Cc1ccc(-n2nc3c(N4CCC(C(=O)NCCc5ccccc5)CC4)nnc(C)c3c2C)cc1 | x | x | x | -19% | 1% | -12%
NS(=O)(=O)c1cccnc1Nc1cccc(C(F)(F)F)c1 | x | -9 | x | x | x | x
Cc1nn(-c2ccc(N3CCCCC3)nn2)c(C)c1CCC(=O)Nc1cccc(F)c1 | x | x | x | u | 8% | u
CCOc1ccccc1NC(=O)Cn1c(=O)n(Cc2ccc(OC)cc2)c(=O)c2oc3ccccc3c21 | x | x | x | 0% | -3% | 10%
CCOC(=O)c1c(C)[nH]c(C(=O)CSc2ccccc2)c1C | 4µM* | 10 | -2% | u | -2% | u
COc1ccc(-c2nc(C)c(CCNS(=O)(=O)c3cc(C)c(C)cc3C)s2)cc1 | x | x | x | 0% | u | -17%
COc1ccc(OC)c(CCNC(=O)Cn2ncc3c([nH]c4ccccc43)c2=O)c1 | x | x | x | -5% | x | x
COc1ccccc1CNC(=O)c1ccc(-c2nc(CS(=O)c3ccc(C)cc3)c(C)o2)cc1 (stereo not given) | x | x | x | 5% | 1% | -17%
O=C(NCc1ccccc1Cl)C1CCC(CNS(=O)(=O)c2ccc(Br)s2)CC1 (stereo not given) | x | -1 | x | u | 0% | 13µM*
COc1ccc(NC(=O)Cn2cnc3c(oc4ccccc43)c2=O)cc1OC | x | x | x | -6% | u | -15%
Cc1ccc2nc3c(cc2c1)c(NC(=O)c1cccnc1)nn3C | 13µM* | 21 | -18% | -12% | -7% | -25%
CCCC[C@@H]1C[C@H]1[C@@H](NP(=O)(c1ccccc1)c1ccccc1)c1ccccc1OC | x | x | 0% | u | x | 25µM*
c1c2c(cc3sc(N4CCOCC4)nc13)OCO2 | 16µM* | -1 | -1% | 10µM* | 6% | u
CCN(CC)c1ccc(C(=O)NCc2ccc3c(c2)CCN3C(=O)c2ccc(F)cc2)cc1 | x | x | x | -3% | u | -6%
